Screening data as filed in PubChem.
DT40 TDP1 no CPT: qHTS for Inhibitors of human tyrosyl-DNA phosphodiesterase 1 (TDP1): qHTS in cells in absence of CPT. DT40 Tdp1-/- hTDP1 cells, no CPT, ATP luminescence, 48 h. Potency, µM (highest dose often 46.2 µM), without a hit: top-dose activity change, negative = growth inhibition, actives largely listed as inhibitors. 420,000 tested, 15% active. AID 686978, 2013; further: potency means the concentration at half of the fitted maximal effect; on the % scale 0 is the no-effect control and ±100 the full control effect; nearly all actives have a fitted effect of over 55% in size
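Compound effects on proliferation are scored in DT40 Tdp1-/-;hTDP1 cells in the absence of CPT. ATP levels (CellTiter-Glo luminescence) are recorded after a ≥48 hr, 37 °C incubation.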
SW480 rerep: inducers of DNA re-replication in SW480 colon cancer cells; SW480 DNA re-replication, Hoechst DNA content imaging, 48 h; Potency, µM (titrated, usually from 46.1 µM), without a hit: at the highest dose re-replication activation, usual class: activators; 340,000 tested, 1.8% active; AID 624297; further: potency means the concentration at half of the fitted maximal effect; % of control where 0% means no effect; nearly all actives have a fitted effect of over 55% in size
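Image-based DNA-content assay: after two days of treatment, nuclei were labelled with the DNA dye Hoechst and imaged, and hits were compounds raising the count of nuclei showing high fluorescence intensity.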
TDP1 cell CPT: DT40-hTDP1 cell growth loss with CPT. chicken DT40 Tdp1-/-;hTDP1 cells + 20 nM CPT, ATP luminescence, 48 h. Potency, µM (titrated, usually from 46.2 µM), for inactives: top-dose activity change, negative = growth inhibition, usual class: inhibitors. 420,000 tested, 12% active. AID 686979; further: potency means the concentration at half of the fitted maximal effect; on the % scale 0 is the no-effect control and ±100 the full control effect; nearly all actives have a fitted effect of over 55% in size
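Cell growth measured by CellTiter-Glo luminescence after a minimum 48 h, 37 C compound exposure with 20 nM CPT in Tdp1-knockout DT40 cells stably expressing hTDP1, seeded 400/well; qHTS titration format.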
MCF10A rereplic: inducers of DNA re-replication in MCF 10A breast cells. MCF 10A DNA re-replication, Hoechst nuclear intensity, 48 h. Potency, µM (top dose mostly 46.1 µM), inactives show at the top dose activity, positive = re-replication, usual class: activators. 350,000 tested, 2.9% active. AID 624296; further: potency means the concentration at half of the fitted maximal effect; % of control where 0% means no effect; nearly all actives have a fitted effect of over 50% in size
BCR signal inh: inhibitors of chronic active B-cell receptor signaling; ABC-DLBCL IkBa-CBG/CBR reporter, luminescence ratio, 4 h; 340,000 tested, 0.05% active; Potency, µM (top dose mostly 46.1 µM), inactives show at the highest dose activity change, negative = inhibition, hits mostly inhibitors; active means well fitted inhibition curve with a large enough effect in the signal ratio, with a control signal flat, not every such curve was filed as active; inconclusive means small, poorly fitted or top-dose-only effect, or effect the other way, or a change in a side signal; the % refers to the signal ratio;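 further: potency means the concentration at half of the fitted maximal effect; plate controls were basal doxycycline-induced cells for no effect and cells given 10 µM MG132 for full effect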
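Cell line TMD8 (human ABC DLBCL), stably expressing tet-inducible CBG68-IkBa fusion and CBR; IMDM/0.5% FBS; cpd up to 46 uM; dox induction, 4 h, 37C/5% CO2; dual luminescence; green/red ratio; MG132 control.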
IL-1B inflam inh: blocks inflammasome-driven IL-1 beta release; THP-1 LPS/ATP IL-1B secretion, AlphaLISA, 16 h; active compounds read low; activity change, % at 57.5 µM; 360,000 tested, 4.7% active; in the data active means activity change below about -50%; inconclusive means mostly about -30% to -49%; further: on the % scale 0 is the no-effect control and ±100 the full control effect
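THP-1 cells pretreated 1 hr with compounds (up to 57.5 uM final), then stimulated with LPS (250 ng/mL final) plus ATP (1.25 mM final); secreted IL-1B measured by AlphaLISA after 16 hr, decreased signal indicating inhibition.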
Numbers without * were called inactive; ? = inconclusive; / = no result given; [ ] = dose if it differs, or a comment. Rows were chosen to be rich in hits. Some 19% of all compounds tested hit in one or more screens of this group. Unless noted, the call rests on the fitted dose curve; in most records, active means well fitted curve in the direction sought with a large enough effect; inconclusive means small, poorly fitted or top-dose-only effect, or another doubt; inactive means no such curve, though single readings can be large; an effect the other way counts as inactive or inconclusive.

SMILES | DT40 TDP1 no CPT | SW480 rerep | TDP1 cell CPT | MCF10A rereplic | BCR signal inh | IL-1B inflam inh
Cc1cc(C(=O)OCC(=O)c2ccc(Cl)c([N+](=O)[O-])c2)c2cccc(C)c2n1 | ? | / | ? | ? | -4% | 0
CCO/C(C)=N/Oc1cncnc1 | -1% | / | -14% | / | / | 0
O=C(N/N=C/c1coc2ccc(Cl)cc2c1=O)c1cc(O)cc(O)c1 | -16% | -1% | -11% | 7% | -3% | -25
CCC1(CC)NC(=O)N(CC(=O)Nc2cccc3ccccc23)C1=O | -3% | 5% | -19% | -5% | -1% | 0
Cc1nnsc1C(=O)NCC1Cc2cccc(-c3ncccn3)c2O1 (configuration not stated) | 0% | / | 20%[9.04 µM] | / | / | /
CC(=O)Nc1ccc(Nc2ncnc3c2cnn3C)cc1 | ? | / | 16µM* | / | -28% | /
COC(=O)c1ccc(C(C(=O)NC2CCCCC2)N(Cc2ccccc2)C(=O)Cc2cccs2)cc1 (configuration not stated) | 4.1µM* | -1% | 3.3µM* | -1% | -1% | 9
O=C(NCc1ccccn1)c1ccc(N2CCCC2)c([N+](=O)[O-])c1 | -15% | 1% | 24% | 3% | ? | -2
COc1cc(CNc2nc3ccccc3s2)cc(OC)c1OC | 23µM* | -1% | 0% | 0% | ? | 12
O=C(CSc1n[nH]c(=O)n1Cc1ccccc1)Nc1ccc(F)c(F)c1F | ? | -8% | 18% | 18% | ? | 17
Cc1nnc(N2CCN(c3ccccc3)CC2)[nH]c1=O | 5.8µM* | ? | 5.2µM* | ? | -1% | 5
Cc1cccc(N2CC(c3nc4ccccc4n3CCC3CCCCC3)CC2=O)c1 (configuration not stated) | 18µM* | / | ? | / | / | /
CCCCCSc1nnc2c(n1)[nH]c1c(C)cccc12 | 2.9µM* | / | 9.2µM* | / | / | /
CCc1ccccc1N1C(=O)N(Cc2ccc(C#N)cc2)c2ccccc2S1(=O)=O | ? | / | ? | / | 12% | /
COc1ccc(NC(=O)C[C@H]2C(=O)N(Cc3cccnc3)C[C@@H]2Cc2ccccc2)cc1 | -22% | / | -18% | / | / | -10
COc1ccc(C(C(=O)NCCC(C)C)N(CCN2CCOCC2)C(=O)Cn2nnc3ccccc32)c(OC)c1 (configuration not stated) | -17% | -127% | -3% | 5% | 7% | 5
COC(=O)c1ccc(NC(=O)CC2C(=O)N(c3ccc(F)cc3)C(=O)N2Cc2ccc(OC)cc2)cc1 (configuration not stated) | 18µM* | / | ? | / | / | /
Cc1ccc(C(=O)NCCc2ccc(S(N)(=O)=O)cc2)cc1-n1cnc2cccnc21 | -20% | / | -23% | / | / | /
O=C(O)c1ccc(S(=O)(=O)N[C@H](Cc2c[nH]c3ccccc23)C(=O)O)cc1 | / | / | / | / | 0% | /
Cc1nn(-c2ccc(Cl)cc2)c(Cl)c1/C=N/NC(=O)c1ccc(NS(=O)(=O)c2cccs2)cc1 | 18µM* | -3% | 18µM* | 0% | / | ?
COc1ccc(S(=O)(=O)Nc2ccc3c(c2)C(=O)N([C@H](C)CO)C[C@H](C)[C@@H](CN(C)C(=O)Nc2ccccc2)O3)cc1 | -6% | 2% | -1% | 6% | ? | -6
CCC(c1nnnn1-c1ccc2c(c1)OCCO2)N1CCN(CC)CC1 (configuration not stated) | -22% | / | 8% | / | / | 6
O=C(NC1CCCC1)C(c1ccncc1)N(Cc1ccccc1)C(=O)Cc1cccs1 (configuration not stated) | -22% | -3% | 0% | 0% | 9% | -7
CCN(CC(=O)NC1CCS(=O)(=O)C1)C(C)C(=O)Nc1ccc(F)cc1 (configuration not stated) | -5% | -8% | -16% | -4% | 0% | 0
COc1ccc2nc3sc(C(=O)Nc4cc(Cl)c(OC)cc4OC)cc3cc2c1 | 5.8µM* | / | ? | / | / | /
SMILES | DT40 TDP1 no CPT | SW480 rerep | TDP1 cell CPT | MCF10A rereplic | BCR signal inh | IL-1B inflam inh
Cc1cccc(CNC(=O)c2ccccc2NC(=O)C2=CSCCO2)c1 | 2% | ? | -14% | 0% | 1% | ?
Cn1nc(-c2ccc(C(=O)N3CCN(Cc4ccccc4)CC3)cc2)c2ccccc2c1=O | 18µM* | -16% | 23µM* | -1% | 0% | 6
Cc1cn([C@H]2C[C@H](O)[C@@H](CNC(=O)[C@H](N)Cc3cn(COCc4ccccc4)cn3)O2)c(=O)[nH]c1=O | 0% | / | -1% | / | / | -14
CN(C(=O)c1ccc(NC(=O)Cc2ccc(NC(=O)C3CCN(C(=O)C4CCCCC4)CC3)cc2)cc1)C1CCCC1 | 21µM* | -26%[9.22 µM] | ? | -32% | / | 93
CCCCNc1nc(Oc2ccc(OCC)nn2)nc(N2CCOCC2)n1 | ? | / | -20% | / | / | /
CCC(c1nnnn1CCc1ccccc1)N(Cc1ccco1)Cc1cc2cc(C)cc(C)c2[nH]c1=O (configuration not stated) | 23µM* | ? | 18µM* | ? | 12% | -53*
CCOc1ccc(S(=O)(=O)N2CCN(Cc3ccco3)CC2)cc1 | ? | 0% | ? | 1% | -3% | -2
Cc1c(Nc2cc(Cl)c3nonc3c2[N+](=O)[O-])c(=O)n(-c2ccccc2)n1C | 2.1µM* | -1% | 1.3µM* | ? | ? | -105*
CCN1C(=O)C(Cc2nc3ccccc3c(=O)n2C)c2cc(C)ccc21 (configuration not stated) | 26µM* | / | ? | / | -10% | /
COc1cc(C(=O)Nc2ccc(Cl)c(C(F)(F)F)c2)cc(OC)c1OC | 23µM* | 1% | 15µM* | ? | 0% | -84*
Cc1ccc2[nH]c(CSc3nnc(COc4ccccc4C)n3C)cc(=O)c2c1 | 15µM* | / | 18µM* | / | / | /
Cc1nc2sc(C(c3ccco3)N3CCN(c4ccccc4)CC3)c(O)n2n1 (configuration not stated) | -28% | -9% | ? | 2% | -5% | 18
CN(CCOc1ccccc1)CC(O)COc1ccccc1 (configuration not stated) | ? | 4% | ? | -5% | -1% | -10
CCc1ccc(/C(C)=N\Nc2ccc([N+](=O)[O-])cc2)cc1 | ? | 15µM* | -4% | 9.2µM* | ? | -12
CCOC(=O)C1(Cc2cccc(OC)c2)CCCN(C(=O)c2cc(C)oc2C)C1 (configuration not stated) | 13µM* | 7% | 21µM* | ? | 2% | 8
CCN(C(=O)CN1C(=O)NC2(CCCC2)C1=O)c1nc2c(C)cccc2s1 | 13µM* | / | ? | / | / | -6
CC(=O)c1cnn(-c2ccc(Cl)cc2)c1C | -17% | 2% | -2% | -5% | -9% | 9
